Data reported in PubChem BioAssay AID1159580 (chemical genetic matrix, 2015).
About 2,000 (36%) of roughly 5,500 compounds were called active. Another 18% or so got no clear call; they are omitted. Cut-off read from the data, not from the text of the source: active = normalized growth mostly below about 0.91 (no sharp cut-off); inconclusive = no clear call, values can overlap the other calls; inactive = mostly above about 0.92. Some of the results follow.

Assay: chemical genetic growth profiling, strain panel (AID 1159580);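 note: tested at 20 µM; growth read once vehicle control cultures reached saturation at 30 °C; 1 = growth at the plate median or of vehicle wells; lower values mean less growth of the strain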
Settings: growth OD
[1] = S. cerevisiae deletion strains, locus YAL013W, strain DEP1, stronger effect = lower value
[2] = S. cerevisiae deletion strains, locus YBR229C, strain ROT2, stronger effect = lower value
[3] = S. cerevisiae deletion strains, locus YCL061C, strain MRC1, stronger effect = lower value
[4] = S. cerevisiae deletion strains, locus YDL101C, strain DUN1, stronger effect = lower value
[5] = S. cerevisiae deletion strains, locus YDR150W, strain NUM1, stronger effect = lower value
[6] = S. cerevisiae deletion strains, locus YEL061C, strain CIN8, stronger effect = lower value
[7] = S. cerevisiae deletion strains, locus YGR078C, strain PAC10, stronger effect = lower value
[8] = S. cerevisiae deletion strains, locus YHR030C, strain SLT2, stronger effect = lower value
[9] = S. cerevisiae deletion strains, locus YHR087W, strain rtc3, stronger effect = lower value
[10] = S. cerevisiae deletion strains, locus YJR043C, strain POL32, stronger effect = lower value
[11] = S. cerevisiae deletion strains, locus YJR075W, strain HOC1, stronger effect = lower value
[12] = S. cerevisiae deletion strains, locus YKL190W, strain CNB1, stronger effect = lower value
[13] = S. cerevisiae deletion strains, locus YLR039C, strain RIC1, stronger effect = lower value
[14] = S. cerevisiae deletion strains, locus YLR058C, strain SHM2 (second series), stronger effect = lower value
[15] = S. cerevisiae deletion strains, locus YLR085C, strain ARP6, stronger effect = lower value
[16] = S. cerevisiae deletion strains, locus YLR262C, strain YPT6, stronger effect = lower value
[17] = S. cerevisiae deletion strains, locus YML094W, strain GIM5, stronger effect = lower value
[18] = S. cerevisiae deletion strains, locus YMR219W, strain ESC1, stronger effect = lower value
[19] = S. cerevisiae deletion strains, locus YMR263W, strain SAP30, stronger effect = lower value
[20] = S. cerevisiae deletion strains, locus YNL153C, strain GIM3, stronger effect = lower value
[21] = S. cerevisiae deletion strains, locus YNL298W, strain CLA4 (second series), stronger effect = lower value
[22] = S. cerevisiae deletion strains, locus YNL322C, strain KRE1, stronger effect = lower value
[23] = S. cerevisiae deletion strains, locus YNR030W, strain Alg12, stronger effect = lower value
[24] = S. cerevisiae deletion strains, locus YPL055C, strain LGE1, stronger effect = lower value
[25] = S. cerevisiae deletion strains, locus YPL241C, strain CIN2, stronger effect = lower value
[26] = S. cerevisiae deletion strains, locus YPR135W, strain CTF4, stronger effect = lower value

Measured: normalized growth

O=C(CSCc1cccc2ccccc12)NNC(=S)Nc1ccccc1Cl
active: [6] 0.813 | [12] 0.844 | [13] 0.588 | [15] 0.679 | [16] 0.623 | [17] 0.857 | [21] 0.564 | [23] 0.63 | S. cerevisiae deletion strains, locus YOL006C, strain TOP1, stronger effect = lower value 0.365 | [25] 0.648 | S. cerevisiae strains, strain wild type, stronger effect = lower value 0.765
inactive: [1] 0.969 | [2] 0.991 | [3] 0.971 | [4] 0.987 | [5] 0.933 | [7] 0.984 | [8] 0.728 | [9] 1.02 | [10] 0.986 | [11] 0.984 | [14] 0.978 | [18] 0.988 | [19] 0.955 | [20] 0.958 | [22] 0.996 | [24] 0.903 | [26] 0.793

Cc1cccc(NC(=S)NNC(=O)CSCc2cccc3ccccc23)c1
inactive: S. cerevisiae deletion strains, locus YAR019C, strain CDC15, stronger effect = lower value 0.986 | S. cerevisiae deletion strains, locus YBL105C, strain PKC1, stronger effect = lower value 0.988 | S. cerevisiae deletion strains, locus YBR135W, strain CKS1, stronger effect = lower value 0.999 | S. cerevisiae deletion strains, locus YBR136W, strain MEC1, stronger effect = lower value 0.974 | S. cerevisiae deletion strains, locus YBR160W, strain CDC28, stronger effect = lower value 1 | S. cerevisiae deletion strains, locus YDL017W, strain CDC7, stronger effect = lower value 0.987 | S. cerevisiae deletion strains, locus YDL028C, strain MPS1, stronger effect = lower value 0.984 | [4] 0.975 | S. cerevisiae deletion strains, locus YDL108W, strain KIN28, stronger effect = lower value 0.982 | S. cerevisiae deletion strains, locus YDL132W, strain cdc53, stronger effect = lower value 0.989 | S. cerevisiae deletion strains, locus YDL214C, strain PRR2, stronger effect = lower value 0.904 | S. cerevisiae deletion strains, locus YDR052C, strain DBF4, stronger effect = lower value 1 | S. cerevisiae deletion strains, locus YDR054C, strain cdc34, stronger effect = lower value 0.983 | S. cerevisiae deletion strains, locus YDR226W, strain ADK1, stronger effect = lower value 0.988 | S. cerevisiae deletion strains, locus YDR477W, strain SNF1, stronger effect = lower value 0.924 | S. cerevisiae deletion strains, locus YER123W, strain YCK3, stronger effect = lower value 0.851 | S. cerevisiae deletion strains, locus YER133W, strain GLC7, stronger effect = lower value 0.906 | S. cerevisiae deletion strains, locus YFL009W, strain cdc4, stronger effect = lower value 0.99 | S. cerevisiae deletion strains, locus YFL029C, strain CAK1, stronger effect = lower value 0.983 | S. cerevisiae deletion strains, locus YFR003C, strain YPI1, stronger effect = lower value 0.982 | S. cerevisiae deletion strains, locus YFR019W, strain FAB1, stronger effect = lower value 0.965 | S. cerevisiae deletion strains, locus YFR028C, strain CDC14, stronger effect = lower value 0.99 | S. cerevisiae deletion strains, locus YGR040W, strain KSS1, stronger effect = lower value 0.904 | S. cerevisiae deletion strains, locus YGR052W, strain FMP48, stronger effect = lower value 0.992 | S. cerevisiae deletion strains, locus YGR092W, strain DBF2, stronger effect = lower value 0.865 | [8] 0.997 | S. cerevisiae deletion strains, locus YHR079C, strain IRE1, stronger effect = lower value 0.992 | S. cerevisiae deletion strains, locus YHR082C, strain KSP1, stronger effect = lower value 0.983 | S. cerevisiae deletion strains, locus YHR205W, strain SCH9, stronger effect = lower value 0.963 | S. cerevisiae deletion strains, locus YIL147C, strain SLN1, stronger effect = lower value 0.972 | S. cerevisiae deletion strains, locus YJL095W, strain BCK1, stronger effect = lower value 0.995 | S. cerevisiae deletion strains, locus YJL128C, strain PBS2, stronger effect = lower value 0.96 | S. cerevisiae deletion strains, locus YJL157C, strain FAR1, stronger effect = lower value 0.881 | S. cerevisiae deletion strains, locus YJR016C, strain ILV3, stronger effect = lower value 0.984 | S. cerevisiae deletion strains, locus YJR066W, strain TOR1 (second series), stronger effect = lower value 0.866 | S. cerevisiae deletion strains, locus YJR066W, strain TOR1, stronger effect = lower value 0.981 | S. cerevisiae deletion strains, locus YKL048C, strain ELM1, stronger effect = lower value 0.991 | S. cerevisiae deletion strains, locus YKL067W, strain YNK1, stronger effect = lower value 0.914 | S. cerevisiae deletion strains, locus YKL101W, strain HSL1, stronger effect = lower value 0.929 | S. cerevisiae deletion strains, locus YKL193C, strain SDS22, stronger effect = lower value 0.989 | S. cerevisiae deletion strains, locus YKL203C, strain TOR2, stronger effect = lower value 0.989 | S. cerevisiae deletion strains, locus YLR113W, strain HOG1, stronger effect = lower value 0.962 | S. cerevisiae deletion strains, locus YLR133W, strain CKI1, stronger effect = lower value 0.948 | S. cerevisiae deletion strains, locus YLR403W, strain SFP1, stronger effect = lower value 0.909 | S. cerevisiae deletion strains, locus YML070W, strain DAK1, stronger effect = lower value 0.912 | S. cerevisiae deletion strains, locus YMR001C, strain CDC5, stronger effect = lower value 0.988 | S. cerevisiae deletion strains, locus YMR205C, strain PFK2 (second series), stronger effect = lower value 0.943 | S. cerevisiae deletion strains, locus YMR277W, strain FCP1, stronger effect = lower value 0.988 | S. cerevisiae deletion strains, locus YNL006W, strain LST8, stronger effect = lower value 0.986 | S. cerevisiae deletion strains, locus YNL020C, strain ARK1, stronger effect = lower value 0.925 | S. cerevisiae deletion strains, locus YNL161W, strain CBK1, stronger effect = lower value 0.984 | S. cerevisiae deletion strains, locus YNL183C, strain NPR1, stronger effect = lower value 0.996 | S. cerevisiae deletion strains, locus YNL207W, strain RIO2, stronger effect = lower value 0.983 | S. cerevisiae deletion strains, locus YNL222W, strain SSU72, stronger effect = lower value 0.991 | S. cerevisiae deletion strains, locus YNL307C, strain MCK1 (second series), stronger effect = lower value 0.922 | S. cerevisiae deletion strains, locus YOL078W, strain AVO1, stronger effect = lower value 0.988 | S. cerevisiae deletion strains, locus YOL136C, strain PFK27, stronger effect = lower value 0.925 | S. cerevisiae deletion strains, locus YOR061W, strain CKA2, stronger effect = lower value 0.904 | S. cerevisiae deletion strains, locus YOR119C, strain RIO1, stronger effect = lower value 0.965 | S. cerevisiae deletion strains, locus YOR231W, strain MKK1, stronger effect = lower value 0.982 | S. cerevisiae deletion strains, locus YOR329C, strain SCD5, stronger effect = lower value 0.981 | S. cerevisiae deletion strains, locus YPL031C, strain PHO85, stronger effect = lower value 0.904 | S. cerevisiae deletion strains, locus YPL153C, strain RAD53, stronger effect = lower value 0.91 | S. cerevisiae deletion strains, locus YPL204W, strain HRR25, stronger effect = lower value 0.914 | S. cerevisiae deletion strains, locus YPL209C, strain IPL1, stronger effect = lower value 0.983 | S. cerevisiae deletion strains, locus YPL256C, strain CLN2, stronger effect = lower value 1.01 | S. cerevisiae deletion strains, locus YPR025C, strain CCL1, stronger effect = lower value 0.99 | S. cerevisiae deletion strains, locus YPR106W, strain ISR1, stronger effect = lower value 0.99 | S. cerevisiae deletion strains, locus YPR111W, strain DBF20, stronger effect = lower value 0.99 | S. cerevisiae deletion strains, strain NNK1, stronger effect = lower value 0.982 | S. cerevisiae deletion strains, strain TSCII, stronger effect = lower value 0.988

O=C(CSCc1cccc2ccccc12)NNC(=O)c1ccc(F)cc1
inactive: [1] 0.998 | [2] 0.988 | [3] 1 | [4] 1 | [5] 0.979 | [6] 0.992 | [7] 0.993 | [8] 0.93 | [9] 0.98 | [10] 0.988 | [11] 0.983 | [12] 0.991 | [13] 0.958 | [14] 0.982 | [15] 0.978 | [16] 0.919 | [17] 1.08 | [18] 0.99 | [19] 0.984 | [20] 0.985 | [21] 0.949 | [22] 1 | [23] 0.955 | [24] 1 | [25] 0.989 | [26] 1.07
